Rows were chosen to be rich in hits. Some 22% of all compounds tested hit in one or more screens of this group.
Pf growth 96h – inhibits malaria parasite growth, 96 h; P. falciparum luciferase reporter growth, 96 h; Potency, µM (titrated, usually from 28.7 µM), inactives show at the highest dose activity change, negative = inhibition, actives largely listed as inhibitors; 320,000 tested, 6.9% active; AID 504834; further: potency means the concentration at half of the fitted maximal effect; on the % scale 0 is the no-effect control and ±100 the full control effect
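Plates of compound plus infected erythrocytes (2% hematocrit, 0.05% parasitemia final) incubate 96 hours, 37 C, 5% CO2. Detection reagent added; reduced luminescence from the parasites' luciferase reporter flags inhibition.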
Cycloheximide cs – counter-screen hit for Shiga toxin inhibitors, cycloheximide; AID 2314; cell reporter, cycloheximide protein synthesis inhibition counterscreen; max response, %; 300,000 tested, 12% active; in the data active means max response mostly above about 13%, no sharp cut-off; inactive means mostly below about 14%; further: read at 38.3 µM for the half of the compounds with a filed dose; 0% is about no effect
Pf growth 48h – P. falciparum growth inhibition at 48 hours (one generation) | P. falciparum luciferase growth in erythrocytes, 48 h | Potency, µM (doses to about 28.7 µM), without a hit: top-dose activity change, negative = inhibition, actives largely listed as inhibitors | 310,000 tested, 5.9% active | AID 504832; further: potency means the concentration at half of the fitted maximal effect; on the % scale 0 is the no-effect control and ±100 the full control effect
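Cell-based growth assay: transgenic P. falciparum expressing firefly luciferase, cultured in red cells within RPMI 1640 containing 0.5% w/v Albumax, 24 mM bicarbonate and gentamycin. A drop in luciferase activity indicates inhibition.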
LmPK inhibitor – blocks Leishmania mexicana pyruvate kinase activity. AID 1721. Potency, µM (series often up to 57.5 µM), for the others: at the highest dose activity change, negative = inhibition, hits mostly inhibitors. purified LmPK, Kinase-Glo ATP luminescence, 1 h. 290,000 tested, 0.37% active; further: potency means the concentration at half of the fitted maximal effect; on the % scale 0 is the no-effect control and ±100 the full control effect
Target sequence (Q27686 whole entry, looked up): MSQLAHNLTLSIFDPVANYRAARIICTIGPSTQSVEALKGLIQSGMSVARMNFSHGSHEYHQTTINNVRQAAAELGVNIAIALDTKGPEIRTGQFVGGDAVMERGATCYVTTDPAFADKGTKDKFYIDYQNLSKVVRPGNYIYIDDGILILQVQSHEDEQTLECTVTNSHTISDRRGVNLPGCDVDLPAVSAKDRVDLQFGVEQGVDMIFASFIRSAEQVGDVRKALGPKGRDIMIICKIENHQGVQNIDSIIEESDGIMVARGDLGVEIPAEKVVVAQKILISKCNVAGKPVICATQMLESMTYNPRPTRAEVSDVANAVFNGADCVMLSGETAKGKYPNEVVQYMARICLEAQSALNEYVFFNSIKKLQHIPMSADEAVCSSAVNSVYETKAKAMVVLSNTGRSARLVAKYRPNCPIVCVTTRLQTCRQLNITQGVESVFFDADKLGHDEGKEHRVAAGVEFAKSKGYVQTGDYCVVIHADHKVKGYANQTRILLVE
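Pyruvate kinase activity monitored as ATP production (luciferase luminescence). Conditions: 0.1 nM enzyme, 0.5 mM PEP, 0.1 mM ADP, 1 h, RT; normalized against uninhibited and no-enzyme wells.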
Shiga toxin inh – inhibitors of Shiga toxin in Vero cells. 290,000 tested, 9.2% active. AID 2315. Vero cells, Shiga toxin protein synthesis inhibition reporter. inhibition, % at 38.7 µM; in the data active means inhibition mostly above about 28%, no sharp cut-off; inactive means mostly below about 43%; further: 0% is about no effect
Starred values were filed as active, the others as inactive. Unless noted, the call rests on the fitted dose curve; in most records, active means well fitted inhibition curve with a large enough effect; inconclusive means small, poorly fitted or top-dose-only effect, or another doubt; inactive means no such curve, though single readings can be large or run the other way.

Screening N#CCCN1CCCN(CCC#N)CCN(CCC#N)CCCN(CCC#N)CC1 returned Pf growth 96h 36%, Cycloheximide cs -3, Pf growth 48h 3%, LmPK inhibitor -3% and Shiga toxin inh -12.
CC(C)(C)c1ccc(-c2noc(-c3ccc4c(c3)CCO4)n2)cc1 was read as Pf growth 96h 183%, Cycloheximide cs 21*, Pf growth 48h 119%, LmPK inhibitor -2% and Shiga toxin inh 35*.
CCC(C)(C)c1ccc(OCCCC[n+]2ccccc2)c(C(C)(C)CC)c1 was read as Pf growth 96h -22%, Cycloheximide cs -5, Pf growth 48h 2.1µM*, LmPK inhibitor 0% and Shiga toxin inh -7.
For CCN1C(=O)/C(=C\c2ccc3c(c2)OCO3)C(C(=O)OC)=C1C the results were Pf growth 96h 1.9µM*, Cycloheximide cs -2, Pf growth 48h 3%, LmPK inhibitor -2% and Shiga toxin inh -15.
`COc1ccc(NC(=O)c2ccc3c(c2)OCCO3)cc1OC` gave Pf growth 96h 14%, Cycloheximide cs 22*, Pf growth 48h 216%, LmPK inhibitor -23% and Shiga toxin inh 62*.
`O=c1c2cccc3c(N4CCOCC4)ccc(c32)c2nc3ccccc3n12` gave Pf growth 96h 83%, Cycloheximide cs 29*, Pf growth 48h 31%, LmPK inhibitor 3% and Shiga toxin inh 73*.
`O=C(NCCc1c[nH]c2ccccc12)C(=O)NCC1OCCCN1S(=O)(=O)c1cc(F)ccc1F` (stereo not given) gave Pf growth 96h 3.3µM*, Cycloheximide cs -2, Pf growth 48h 13µM*, LmPK inhibitor 7% and Shiga toxin inh 3.
Screening COc1cccc(CC(=O)N2CCC(n3nccc3NC(=O)C3CC3)CC2)c1 returned Pf growth 96h -21%, Cycloheximide cs 17, Pf growth 48h -8%, LmPK inhibitor -1% and Shiga toxin inh 12.
Screening Fc1cccc(CSc2ccc3nnc(-c4ccccn4)n3n2)c1 returned Pf growth 96h 1.9µM*, Cycloheximide cs -7, Pf growth 48h inconclusive, LmPK inhibitor 2% and Shiga toxin inh -3.
Screening O=C(N/N=C/C(Cl)=C/c1ccc([N+](=O)[O-])cc1)C(=O)Nc1ccccc1C(=O)O returned Pf growth 96h inconclusive, Cycloheximide cs 4, Pf growth 48h -17%, LmPK inhibitor -15% and Shiga toxin inh 14.
`C/C(=N\NC(=O)C1CC1c1ccccc1)c1cccc([N+](=O)[O-])c1` (stereo not given) gave Pf growth 96h 8.3µM*, Cycloheximide cs -3, Pf growth 48h -3%, LmPK inhibitor 5% and Shiga toxin inh 5.
Cc1ccc(O)c(NC(=O)c2ccco2)c1 was read as Cycloheximide cs 36*, Pf growth 48h 44%, LmPK inhibitor -27% and Shiga toxin inh 56*.
`O=C1C=C(c2cccc(Cl)c2O)C[C@@H](c2ccc3c(c2)OCO3)C1` gave Pf growth 96h inconclusive and Pf growth 48h 12µM*.
For COc1ccccc1-n1cc(-c2ccccc2)[nH]c1=S the results were Pf growth 96h 16%, Cycloheximide cs 5, Pf growth 48h inconclusive, LmPK inhibitor -11% and Shiga toxin inh -4.
Screening O=C(COC(=O)c1cccnc1Cl)c1ccccc1 returned Pf growth 96h inconclusive, Cycloheximide cs 47*, Pf growth 48h 46%, LmPK inhibitor inconclusive and Shiga toxin inh 71*.
`Cc1ccc(C)c(OCc2ccc(C(=O)NN)o2)c1` gave Pf growth 96h -24%, Cycloheximide cs 11, Pf growth 48h inconclusive, LmPK inhibitor 2% and Shiga toxin inh 10.
Cc1cc(C)cc(OCCn2nnc3ccccc32)c1 was read as Pf growth 96h inconclusive, Cycloheximide cs 47*, Pf growth 48h 51%, LmPK inhibitor 1% and Shiga toxin inh 58*.
O=C(Nc1ccc(Cl)cc1F)C1CC1c1ccccc1 (stereo not given) was read as Pf growth 96h 8%, Cycloheximide cs 14, Pf growth 48h 31% and LmPK inhibitor 4%.
For Cc1ccc(C)c(S(=O)(=O)N2CCN(C(=O)Cn3c(C(F)(F)F)nc4ccccc43)CC2)c1 the results were Cycloheximide cs -3, Pf growth 48h inconclusive, LmPK inhibitor 1% and Shiga toxin inh -3.
`O=C1CSC(c2cccs2)N1c1ccccc1` (stereo not given) gave Pf growth 96h 7.4µM*, Cycloheximide cs -1, Pf growth 48h 6%, LmPK inhibitor -6% and Shiga toxin inh -6.
c1nc(NCC2(N3CCOCC3)CCCCC2)c2ccsc2n1 was read as Pf growth 96h inconclusive, Cycloheximide cs -1, Pf growth 48h inconclusive, LmPK inhibitor 0% and Shiga toxin inh 1.
`Cc1cc2c(cc1C)C(c1cccc(F)c1)CC(=O)N2` (stereo not given) gave Pf growth 96h 13%, Cycloheximide cs 0, Pf growth 48h -3%, LmPK inhibitor 1% and Shiga toxin inh 4.
For O=[N+]([O-])c1ccc(-c2csc(N3CCc4ccccc4C3)n2)cc1 the results were Pf growth 96h 7%, Cycloheximide cs -2, Pf growth 48h 0%, LmPK inhibitor 4% and Shiga toxin inh -6.
For c1c2c(cc3sc(N4CCOCC4)nc13)OCO2 the results were Pf growth 96h 21%, Cycloheximide cs 43*, Pf growth 48h 0%, LmPK inhibitor 16µM* and Shiga toxin inh 56*.
Cc1c(NS(=O)(=O)c2ccc3c(c2)OCCO3)cccc1-c1nc2cccnc2s1 was read as Pf growth 96h inconclusive, Cycloheximide cs 16, Pf growth 48h -14%, LmPK inhibitor 4% and Shiga toxin inh 2.
O=[N+]([O-])c1cccc(CN2CC=C(c3ccc(F)cc3)CC2)c1 was read as Pf growth 96h 10µM*, Cycloheximide cs 1, Pf growth 48h -6%, LmPK inhibitor -5% and Shiga toxin inh -4.
For CCCn1c(SCC(=O)NCC)nc2sc3c(c2c1=O)CCC3 the results were Pf growth 96h -24%, Cycloheximide cs -5, Pf growth 48h -8%, LmPK inhibitor 0% and Shiga toxin inh -6.
CNC(=O)NC(=O)C(C)OC(=O)c1oc2ccccc2c1CSc1ccc(Cl)cc1 (stereo not given) was read as Pf growth 96h inconclusive, Cycloheximide cs 1, Pf growth 48h inconclusive, LmPK inhibitor 2% and Shiga toxin inh 41.
For Fc1ccc(-c2c[nH]c(=S)n2Cc2ccccc2)cc1 the results were Pf growth 96h inconclusive, Cycloheximide cs -3, Pf growth 48h 10µM*, LmPK inhibitor 3.5µM* and Shiga toxin inh -3.
`CN(C)CCn1c(=O)n(Cc2ccco2)c(=O)c2c3c(sc21)CCCCC3` gave Pf growth 96h 7.4µM*, Cycloheximide cs -4, Pf growth 48h inconclusive, LmPK inhibitor 4% and Shiga toxin inh -9.
